# From PubChem
# 697 NFkB inh: inhibitors of the PMA/ionomycin-induced NF-kB reporter in 697 B cells. 697 B-cell NF-kB luciferase reporter, 16 h. inhibition, % at 4 µM. 330,000 compounds, 0.33% hits. AID 435022; in the data active = inhibition above about 35%
# LMP1 NFkB inh: inhibitors of Epstein-Barr LMP1-induced NF-kappaB reporter | LMP1-induced NF-kappaB luciferase reporter cells, luminescence | 350,000 compounds, 0.69% hits | inhibition, % at 12.5 µM | AID 504558; in the data active = inhibition above about 41%;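 also: 0% = neutral control wells and 100% = reference inhibitor control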
# Jurkat NFkB inh: inhibitors of the PMA/ionomycin-induced NF-kB reporter in Jurkat cells. PMA/ionomycin-induced NF-kB luciferase reporter, luminescence. inhibition, % at 4 µM. 330,000 compounds, 0.53% hits. AID 435003; in the data active = inhibition above about 50%
# Shn3 inh set2: inhibitors of Schnurri-3 3'UTR reporter in osteoblasts; Clone20 osteoblast Shn3 3'UTR firefly luciferase, 24 h; inhibition, % at 12.5 µM; 360,000 compounds, 0.52% hits;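 active = mean inhibition of at least 75% with every replicate also reaching 75%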;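 also: 0% = median of neutral control wells and 100% = pilot-screen positive control compound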
# Gli-Sufu block: blocks Gli-Sufu signaling in a luciferase reporter; Sufu-KO-LIGHT fibroblasts, Gli luciferase reporter luminescence; inhibition, % at 5 µM; 340,000 compounds, 0.74% hits; AID 588413;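 active = inhibition above about 55%, limit read from the data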;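 also: 0% = DMSO-treated cells and 100% = wells with medium but no cells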
# TRPM1 prom inh: MITF TRPM1 promoter inhibition in SK-MEL-5 cells; SK-MEL-5 TRPM1 promoter luciferase, 24 h; inhibition, % at 12.5 µM; 330,000 compounds, 0.83% hits; AID 488899;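 active = mean inhibition across replicates of 60% or more, whatever share of single replicates reaches that level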
# Jurkat NFkB conf: lowers PMA/ionomycin-induced NF-kB signal in Jurkat cells. shares compounds with Jurkat NFkB inh. Jurkat NF-kB luciferase, 16 h. inhibition, % at 4 µM. 2,700 compounds, 27% hits. AID 435020;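 active = inhibition reaching about 45% at 4 µM in either replicate, limit read from the data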;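 also: plate controls were PMA/ionomycin stimulated DMSO wells for no effect and unstimulated DMSO wells for full effect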
# 697 NFkB conf: inhibitors of the PMA/ionomycin-induced NF-kB reporter in 697 B cells, retest | 2,000 compounds, 35% hits | AID 449746 | shares compounds with 697 NFkB inh | inhibition, % at 4 µM | 697 B-cell NF-kB luciferase, 16 h; in the data active = inhibition mostly above about 28%, no sharp cut-off; inactive = mostly below about 22%
# Starred values were filed as active, the others as inactive; i = inactive; ? = inconclusive; · = no result given. Rows were chosen to be rich in hits. Some 2.3% of all compounds tested hit in one or more screens of this group.
SMILES,697 NFkB inh,LMP1 NFkB inh,Jurkat NFkB inh,Shn3 inh set2,Gli-Sufu block,TRPM1 prom inh,Jurkat NFkB conf,697 NFkB conf
O=C(Cc1ccc(Cl)cc1)NCCS(=O)c1ccc(Cl)cc1 (stereo not drawn),-6,3,5,-22,0,6,·,·
COc1cc(C(=O)O)ccc1OCC(=O)N1CCOCC1,40*,3,1,2,1,-5,·,-7
CN1C(=O)C(C)(C)c2cc(S(=O)(=O)N3CCCC(C(=O)NCc4ccc(F)cc4)C3)ccc21 (stereo not drawn),-4,-11,-11,0,2,5,·,·
Cc1ccc(CNC(=O)c2cc(S(=O)(=O)N3CCCC3)cn2C)cc1,5,4,1,0,0,4,·,·
Cc1cccc(Cn2c(NCCO)nc3c2c(=O)n(C)c(=O)n3C)c1,-13,12,33,81,36,21,·,·
Cc1ccc2oc(C(F)(F)C(F)F)cc(=O)c2c1,2,-1,-18,-2,-1,-4,·,·
COc1cc(C2CC(=O)Oc3cc4c(cc32)OCO4)cc(OC)c1OC (stereo not drawn),-5,-11,·,-16,-9,-10,·,·
COc1ccc(CC2=C(O)c3ccccc3C(=O)C2=O)cc1,13,-10,17,19,9,17,·,·
CSCCC(NC(=O)c1ccco1)C(=O)OCC(=O)N(Cc1ccccc1)C(C)(C)C (stereo not drawn),8,4,15,19,-10,-2,·,·
CCc1cc2cc(C(=O)Nc3ccccc3F)sc2s1,2,-43,-218,-36,-66,-48,-104,·
COc1ccc2nc(NC(=S)N(C)C)sc2c1,-319,8,-170,5,-42,-33,-52,-226
COC(=O)c1sc(N2CCN(c3ccc(Cl)cc3)CC2)nc1N,-21,-14,61*,15,7,21,7,·
COC(=O)CCn1nnc(-c2ccc(C(C)C)cc2)n1,69*,?,64*,70,57*,68*,61*,78*
CCOC(=O)c1sc(NC(=O)c2cc(-c3ccc(C)cc3)nc3ccccc23)c(C#N)c1C,-17,5,0,13,41,26,·,·
O=C(Cc1ccccc1)NCCS(=O)(=O)N1CCN(c2ccccc2)CC1,-2,5,5,2,-4,1,·,·
CC(=O)NC12CC3CC(C1)CC(C(=O)OCC(=O)c1cc(C)n(C)c1C)(C3)C2,-144,14,-162,-15,-63,-26,-62,·
Nc1c2c(nc3sc4c(c13)CCCC4)-c1ccccc1CC2,-469,-85,-236,-21,-90,-47,-188,-441
Cc1[nH]c2ccccc2c1C(=O)CN1C(=O)NC2(CC(C)CC(C)(C)C2)C1=O (stereo not drawn),38*,1,16,29,11,2,·,49*
O=C(Nc1ncc([N+](=O)[O-])s1)c1cccc([N+](=O)[O-])c1,-450,15,-72,-62,-24,4,·,-444
COc1ccc(-c2ccc3sc4ccccc4c(=O)c3c2)cn1,-301,-40,-202,-67,-100,-49,-127,-255
O=C1CC(c2ccc3c(c2)OCO3)Sc2nc3ccccc3n21 (stereo not drawn),-255,-7,-68,-1,-35,-14,·,-111
CC(C)c1ccc(-n2cnn(-c3ncccc3[N+](=O)[O-])c2=O)cc1,-155,-23,-204,-64,-119,-5,-126,·
CCOc1ccccc1NC(=O)CCC(=O)Nc1ccccc1OCC,-14,-3,-4,5,-5,-2,·,·
COc1cc2c(cc1OC)-c1cc(N3CCc4ccccc43)nc(=O)n1CC2,35*,0,-11,-3,1,-7,·,19
Cc1cc(/C=C2\Sc3ccccc3N2C)cc(C)[n+]1CC1CCCO1 (stereo not drawn),36*,19,97*,89*,88*,74*,41,0
C#CCOCCOCCOCCNc1nc(N2CCN(C(=O)[C@H](CCCCN)n3cc([C@@H](N)C(C)CC)nn3)CC2)nc(N2CCN(C(=O)[C@H](CCCCN)n3cc([C@@H](N)CO)nn3)CC2)n1 (stereo partly drawn),10,·,9,·,·,·,·,·
COc1ccc(C(C(=O)NC(C)(C)C)N(CCC(C)C)C(=O)CCC(=O)Nc2cc(C)on2)cc1 (stereo not drawn),13,-9,10,4,4,-2,·,·
Cc1ccc(-c2nc(Nc3ccccc3)n[nH]2)cc1,-280,-47,-162,-42,-137,-41,-160,-367
COc1cccc(-c2nc(-c3cccs3)no2)c1,-289,-15,-163,-50,-64,-13,-131,-311
CCc1ccc2oc(-c3ccc(NC(C)=O)cc3)nc2c1,-309,-33,-219,-3,-130,-27,-143,-334
